An excerpt weighted towards active compounds, which were near 7.4% of everything screened.
Rab9 promoter act: Rab9 promoter activation | 320,000 tested, 2.8% active | Potency, µM (top dose mostly 9.22 µM), for the others: at the highest dose activation, negative = inhibition, hits mostly activators | Huh7 Rab9 promoter-luciferase reporter, luminescence, 24 h; further: % of control where 0% means no effect; nearly all actives have a fitted effect of over 60% in size
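Huh7 cells stably carrying a Rab9 promoter-luciferase reporter, 1500 cells per well in OP-MEM I with 10% FBS, treated with compound 24 hours at 37C. Luciferase activity read by luminescence after 10 minutes with Amplite reagent.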
FLuc modulator: counter-screen for miR-21 project: firefly luciferase inhibitors or activators; P08659; purified FLuc, Km substrates, luminescence inhibition; Potency, µM (series often up to 57.5 µM), without a hit: at the highest dose activity change, negative = inhibition, actives largely listed as inhibitors; 360,000 tested, 6.9% active; AID 588342;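 further: plate controls were vehicle for no effect and reference inhibitor for full effect; nearly all actives have a fitted effect of over 55% in size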
Target sequence (P08659 whole entry, looked up): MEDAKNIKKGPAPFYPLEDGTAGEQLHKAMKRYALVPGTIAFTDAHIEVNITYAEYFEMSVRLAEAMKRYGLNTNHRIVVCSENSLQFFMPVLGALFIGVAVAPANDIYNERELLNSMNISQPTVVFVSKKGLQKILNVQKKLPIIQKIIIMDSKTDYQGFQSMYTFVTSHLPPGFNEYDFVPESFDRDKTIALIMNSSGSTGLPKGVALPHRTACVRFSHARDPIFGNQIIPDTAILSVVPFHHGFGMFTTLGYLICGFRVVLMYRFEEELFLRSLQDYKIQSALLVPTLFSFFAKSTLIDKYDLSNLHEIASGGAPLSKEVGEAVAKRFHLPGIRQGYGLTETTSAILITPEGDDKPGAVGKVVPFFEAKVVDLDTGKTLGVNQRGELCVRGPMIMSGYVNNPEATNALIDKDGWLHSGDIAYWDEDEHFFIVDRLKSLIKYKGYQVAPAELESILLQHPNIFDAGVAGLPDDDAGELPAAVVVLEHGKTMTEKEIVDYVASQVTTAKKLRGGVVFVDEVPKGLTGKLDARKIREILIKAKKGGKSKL
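Purified P. pyralis luciferase, 10 nM final, with Km-level 10 uM D-luciferin and 10 uM ATP in 50 mM Tris acetate pH 7.5, 10 mM Mg acetate, 0.01% Tween-20, 0.05% BSA; 6-point qHTS titration about 60 µM downward; luminescence read.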
SMN2 splice enh: SMN2 splice variant enhancement | HEK293 SMN2-luciferase splicing reporter, luminescence, 30-36 h | Potency, µM (series often up to 46.1 µM), for inactives: at the top dose activity change, positive = activation, actives largely listed as activators | 210,000 tested, 2.8% active | AID 1458; further: % of control where 0% means no effect; nearly all actives have a fitted effect of over 55% in size
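HEK293 cells carry an SMN2 […]–luciferase reporter in which exon 7 inclusion puts luciferase in frame. Cells were plated 10-12 h before compound addition, then incubated 30-36 h at 37C. ONE-Glo luminescence was read; sodium butyrate at 4.5 mM final served as control.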
ELG1 genotox: inducers of genotoxicity in HEK293T ELG1-luciferase cells | 330,000 tested, 1.3% active | HEK293T ELG1-luciferase reporter, luminescence, 16 h | Potency, µM (top dose mostly 46 µM), inactives show at the highest dose activity change, positive = activation, usual class: activators; further: % of control where 0% means no effect; nearly all actives have a fitted effect of over 60% in size
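After overnight (16 hr) compound treatment at 37 °C, ELG1-luciferase HEK293T cells were lysed with ONE-Glo; luminescence quantified 30 min later at room temperature.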
NPC1 prom act: activates the NPC1 promoter; 320,000 tested, 2.4% active; Huh7 NPC1 promoter luciferase reporter, 24 h; Potency, µM (doses to about 9.22 µM), inactives show at the highest dose activation, usual class: activators; further: % of control where 0% means no effect; nearly all actives have a fitted effect of over 60% in size
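Huh7 cells stably carrying NPC1 promoter–luciferase, plated in Opti-MEM with 10% FBS for 2 h, were exposed to compound in DMSO for 24 h at 37 °C; luciferase reagent was added for 10 min and luminescence read.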
Starred values were filed as active, the others as inactive; u = inconclusive; x = no result shown; [ ] = another dose, or the depositor's remark. The call rests on the fitted dose curve; in most records, active means well fitted curve in the direction sought with a large enough effect; inconclusive means small, poorly fitted or top-dose-only effect, or another doubt; inactive means no such curve, though single readings can be large; an effect the other way counts as inactive or inconclusive. Potency means the concentration at half of the fitted maximal effect.

SMILES	Rab9 promoter act	FLuc modulator	SMN2 splice enh	ELG1 genotox	NPC1 prom act
C/C(CCc1ccc2c(c1)OCO2)=N\N=C(/N)SC1CC(=O)N(c2ccccc2F)C1=O (centres undefined)	-0.8%	-9.0%	0.6%	1.7%	-3.5%
Cc1cc(C)c(C#N)c(SCC(=O)Nc2ccccc2C#N)n1	x	2.8%	x	x	x
N/C(=N\OC(=O)c1cccc(Br)c1)c1ccncc1	20.3%	12µM*	16.6%	u	24.6%
COc1ccc(OC)c(NC(=O)C2CCC(CNc3c(N4CCC(C)CC4)c(=O)c3=O)CC2)c1 (centres undefined)	-8.5%	0.8%	15.8µM*	27.5%	-4.7%
Cc1cc(/C=C2\SC(=S)NC2=O)c(C)n1-c1cccc(O)c1	1.58µM*	1.07µM*	x	u	2.51µM*
CC(NC(=S)Nc1ccccc1C(F)(F)F)C1CC2CCC1C2 (centres undefined)	-1.8%	1.0%	-28.1%	-6.9%	-2.7%
COc1ccc(NC(=O)CSc2n[nH]c(-c3ccccc3)n2)cc1S(N)(=O)=O	2.1%	12µM*	x	2.4%	-4.8%
COc1cc(/C=N\NC(C)=O)ccc1OC/C=C/c1ccccc1	2.6%	-6.9%	x	-8.9%	1.6%
Cc1ccc(NC(=O)COc2cccc(-n3cnnn3)c2)cc1S(=O)(=O)N1CCOCC1	-9.0%	-3.3%	x	-9.1%	-1.4%
Oc1ccccc1-c1nc(/C=C/c2ccccc2Cl)no1	x	0.19µM*	-1.7%	x	x
Cc1nc(NC(=O)c2ccccc2)nc2cc3c(cc12)OCO3	u	16.9µM*	u	u	u
C/C(=N\Nc1ccc(C)c(Cl)c1)c1cccnc1	u	15.1µM*	x	17.3%	u
COc1ccc(N=Cc2sc3ccccc3c2Cl)cc1	3.7%	4.78µM*	0.8%	9.9%	28.0%
Cc1cc(N2CCCCC2)nc2ccc(NC(=O)c3ccc(Br)o3)cc12	-5.4%	-18.0%	-40.4%	-19.6%	-0.3%
CCN1CCN(c2csc3ccc(C)cc3c2=O)CC1	x	12µM*	x	x	x
CC(C)CC(N=Cc1c(O)c2ccccc2oc1=O)C(=O)O (centres undefined)	0.3%	u	11.2%	3.1%	-1.8%
C=CCNC(=O)N1CCc2nc(COc3ccccc3)c3c(c2C1)CO[C@@H](C)C3	x	x	-9.6%[9.22 µM]	x	x
CCOC(=O)c1ccc(N2C(=O)c3[nH]nc(-c4ccc(C)cc4)c3C2c2cccs2)cc1 (centres undefined)	x	1.2%	-12.2%	x	x
COc1ccc(NC(=O)Nc2ccccc2C(N)=O)cc1	0.9%	5.36µM*	10.3%	7.1%	-6.5%
N#CCC(=O)N/N=C\c1cccc(OC/C=C/c2ccccc2)c1	u	13.5µM*	x	u	0.562µM*
CCCNC(=O)c1ccc(S(=O)(=O)c2ccc(OC)cc2)c([N+](=O)[O-])c1	-5.5%	-0.8%	x	-10.1%	-3.4%
CCSc1nnc(NC(=O)C2CC(=O)N(Cc3ccccc3)C2)s1 (centres undefined)	4.8%	-13.2%	6.3%	-0.4%	-4.8%
Cc1ccc(Cl)cc1N1CCN(C(=O)c2ccc3c(c2)N(Cc2ccccc2F)C(=O)c2ccccc2S3=O)CC1 (centres undefined)	x	-0.3%	-6.9%	x	x
Cc1cc(C(=O)Cn2cc(C(F)(F)F)ccc2=O)c(C)n1CC1CCCO1 (centres undefined)	-0.7%	0.9%	x	3.8%	0.8%
CC(=O)c1cccc(OCC(=O)c2cc(C)n(-c3cc(C)on3)c2C)c1	-6.6%	u	-47.0%	-7.0%	-2.0%
SMILES	Rab9 promoter act	FLuc modulator	SMN2 splice enh	ELG1 genotox	NPC1 prom act
Clc1ccc2nc(CSCc3ccccc3)cn2c1	2µM*	7.57µM*	12.6µM*	u	1.58µM*
Nc1nc(Nc2ccc(Cl)cc2)nc2ccccc12	0.501µM*	0.426µM*	x	u	0.631µM*
CN(C)/C=C/C(=O)/C=C/c1ccc(Cl)cc1	u	13.5µM*	12.6µM*	u	u
Cn1ncc2c(Cl)ncnc21	x	x	-16.8%[9.22 µM]	x	x
CCCCC(Sc1nc2cc3c(cc2c(=O)n1CCCC(=O)NCc1ccc(OC)cc1)OCO3)C(=O)OCC (centres undefined)	x	-1.7%	x	x	x
CCn1c(COc2ccccc2C)nc2ccccc21	25.0%	10.7µM*	u	u	28.1%
COCCn1c(C)cc(C(=O)CN2C(=O)NC3(CCCCCC3)C2=O)c1C	2µM*	10.7µM*	x	u	2.51µM*
Cc1cccc(NC(=O)CN2C(=O)N/C(=C\c3ccc(N4CCOCC4)cc3)C2=O)c1	u	3.01µM*	11.2µM*	u	u
